According to PubChem BioAssay (NCATS):
Results filed as inconclusive are left out. Activity calls are given as the source filed them. Unless noted, the call rests on the fitted dose curve; in most records, active means well fitted curve in the direction sought with a large enough effect; inconclusive means small, poorly fitted or top-dose-only effect, or another doubt; inactive means no such curve, though single readings can be large; an effect the other way counts as inactive or inconclusive.

Tests used:
[1] = biological target: Voltage-gated inwardly rectifying potassium channel KCNH2 (Homo sapiens) (UniProt Q12809); assay: qHTS Assay for Small Molecule Inhibitors of the Human hERG Channel Activity (AID 588834);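 further: lower thallium flux fluorescence means stronger hERG block; nearly all actives have a fitted effect of over 50% in size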; further: potency means the concentration at half of the fitted maximal effect
Outline: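 Step 1: BacMam hERG transduction of U2OS, 4 hrs RT. Step 2: overnight 37 °C, plate 2000 cells/well, 4 hr. Step 3: FluxOR load, compound 10 min, stimulate, read fluorescence.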

[2] = biological target: Glutaminase kidney isoform, mitochondrial (Homo sapiens) (UniProt O94925); assay: qHTS for Inhibitors of Glutaminase (GLS): LOPAC Validation (AID 624146); further: nearly all actives have a fitted effect of over 60% in size; further: potency means the concentration at half of the fitted maximal effect
Outline: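 Read-out is an Amplex red fluorescence increase coupled through glutamate oxidase and HRP, measured before and after 30 min room-temperature incubation. hKGA is in 45 mM KH2PO4 (pH 8.2) with 0.02% Tween-20; glutamine added as 1mM solution.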

[3] = qHTS of Trypanosoma Brucei Inhibitors: LOPAC Validation (AID 624147)
Outline: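 Enzyme and substrate buffer are dispensed first and compound is pin-transferred. ADP at 130 uM final then starts the reaction, which runs 45 min at room temperature. Detection reagent is added for 10 min before luminescence is imaged.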

[4] = biological target: Glucagon-like peptide 1 receptor (Homo sapiens) (UniProt P43220); assay: qHTS of GLP-1 Receptor Agonists: LOPAC Validation (AID 624148);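 further: luminescence from a luciferase reporter switched on by cAMP; higher luminescence signal means agonism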
Outline: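 Agonism scored as increased luciferase luminescence driven by cAMP in HEK293 clones carrying GLP-1R. Cells settled 12 hours, received compound for 4-6 hr at 37 deg C, 5% CO2, and were read after 12 min detection reagent at RT.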

[5] = qHTS of Nrf2 Activators: LOPAC Validation (AID 624149)
Outline: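 Cells (AREc32_Fluc) are plated at 1000 per well in OPTI-MEM containing 5% FBS and left overnight. Compounds are pinned in and incubated 24 hr at 37 deg C, and firefly luciferase is detected with Steady-Glo.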

[6] = HTS Assay for Allosteric Antagonists of the Human D2 Dopamine Receptor: Hit Validation in HTRF (AID 624455);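 further: stable D1 dopamine receptor cell line scored for blocking the D1 response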
Outline: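 Inhibition of the D1-mediated response is measured by HTRF in cells that stably express the D1 dopamine receptor. Compounds reaching this step are hits from calcium-flux antagonism testing at EC80 dopamine in inducible Hek293 Trex D2 cells.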

[7] = biological target: Luciferin 4-monooxygenase (Photinus pyralis) (UniProt P08659); assay: Biochemical firefly luciferase enzyme assay for NPC (AID 624030)
Outline: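 Direct inhibition of firefly luciferase enzyme (10 nM final, 50 mM Tris Acetate) assessed by luminescence within 5 minutes. Percent activity scaled between DMSO and PTC124 positive control, with concentration-effect curves classified by fit quality and response.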

[8] = S16 Schwann cell PMP22 intronic element firefly luciferase assay (AID 624032)
Description: Charcot-Marie-Tooth-Association [CMTA]
National Center for Advancing Translational Sciences [NCATS]
Charcot-Marie-Tooth (CMT) disease was first characterized by Jean-Martin Charcot and Pierre Marie in France and, independently, by Howard Henry Tooth in England in 1886. CMT is one of the most common inherited neurological diseases, affecting approximately 1 in 2,500 Americans. […] The most prevalent type of CMT is known as CMT1A and caused by a duplication of the PMP22 gene which leads to over-expression of this protein. PMP22 is a glycosylated intrinsic membrane protein accounting for 2-5% of the myelin protein content, and its over-expression results in demyelination and subsequently axonal loss.
A pair of cellular transcription-based assays was developed in the S16 rat Schwann cell lines (Hai, M., et al., 2002) stably transfected with orthogonal reporters - firefly luciferase (Fluc) and beta-lactamase (beta-Lac) - whose expression is driven by an intronic regulatory element of the PMP22 gene (Jones, E.A., et al., 2011) to recapitulate endogenous expression of PMP22. The current assay employs Fluc to report on PMP22 expression. A comprehensive library of approved drugs, the NCGC Pharmaceutical Collection (Huang, R., et al., 2011), was screened in the cross-validating platform of the orthogonal reporter assays to identify drug modulators inhibitory towards PMP22 expression.
A set of counter-screens was devised to address non-specific activity of the library. An ATP-dependent CellTiter-Glo assay (developed by Promega Corp) was utilized to control cell viability. In addition, biochemical Fluc enzyme assay was performed to assess direct inhibition of the Fluc enzymatic activity.
Hai, M., Muja, N., DeVries, G.H., Quarles, R.H. and Patel, P.I. Comparative analysis of Schwann cell lines as model systems for myelin gene transcription studies. J Neurosci Res, 2002. 69(4): pp 497-508
Huang, R., Southall, N., Wang, Y., Yasgar A., Shinn P., Jadhav, A. , Nguyen, D.-T. and Austin, C.P., The NCGC pharmaceutical collection: a comprehensive resource of clinically approved drugs enabling repurposing and chemical genomics. Sci Transl Med, 2011. 3(80): p. 80ps16.
S16 Schwann cell PMP22 intronic element firefly luciferase assay
The FLuc-expressing S16 cells were seeded in white solid 1536-well plates at between 500-750 cells/4uL in DMEM medium containing 10% FBS, w/o phenol red. After overnight incubation at 37 degree Celsius/5% C02, 23 nL of compounds or DMSO were delivered to each well using a pin tool, followed by 24h-incubation at 37 degree Celsius/5% C02. Then 4 uL ONE-Glo luminescent substrate mix (Promega) was added to each well. Luminescence was measured on a ViewLux plate reader (Perkin Elmer). The % activity was determined by normalizing to the average readings of PTC124 (a positive control) - treated cells relative to DMSO-treated cells (0% Activity). The concentration-effect curves were then classified based on curve quality (r2), response magnitude and degree of measured activity.

[9] = S16 Schwann cell PMP22 intronic element beta-lactamase assay (AID 624044; calls by dose curve)
Outline: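 Beta-lactamase reporter under a PMP22 intronic regulatory element in stable S16 rat Schwann cells; 24 h compound exposure. 460 nm blue signal normalized between DMSO (0%) and potassium clavulanate, with 535 nm FRET tracking viability; curves classed by r2 and response.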

Measured: Potency

Chain of Voltage-gated inwardly rectifying potassium channel KCNH2 (Homo sapiens) (Q12809 whole entry, looked up): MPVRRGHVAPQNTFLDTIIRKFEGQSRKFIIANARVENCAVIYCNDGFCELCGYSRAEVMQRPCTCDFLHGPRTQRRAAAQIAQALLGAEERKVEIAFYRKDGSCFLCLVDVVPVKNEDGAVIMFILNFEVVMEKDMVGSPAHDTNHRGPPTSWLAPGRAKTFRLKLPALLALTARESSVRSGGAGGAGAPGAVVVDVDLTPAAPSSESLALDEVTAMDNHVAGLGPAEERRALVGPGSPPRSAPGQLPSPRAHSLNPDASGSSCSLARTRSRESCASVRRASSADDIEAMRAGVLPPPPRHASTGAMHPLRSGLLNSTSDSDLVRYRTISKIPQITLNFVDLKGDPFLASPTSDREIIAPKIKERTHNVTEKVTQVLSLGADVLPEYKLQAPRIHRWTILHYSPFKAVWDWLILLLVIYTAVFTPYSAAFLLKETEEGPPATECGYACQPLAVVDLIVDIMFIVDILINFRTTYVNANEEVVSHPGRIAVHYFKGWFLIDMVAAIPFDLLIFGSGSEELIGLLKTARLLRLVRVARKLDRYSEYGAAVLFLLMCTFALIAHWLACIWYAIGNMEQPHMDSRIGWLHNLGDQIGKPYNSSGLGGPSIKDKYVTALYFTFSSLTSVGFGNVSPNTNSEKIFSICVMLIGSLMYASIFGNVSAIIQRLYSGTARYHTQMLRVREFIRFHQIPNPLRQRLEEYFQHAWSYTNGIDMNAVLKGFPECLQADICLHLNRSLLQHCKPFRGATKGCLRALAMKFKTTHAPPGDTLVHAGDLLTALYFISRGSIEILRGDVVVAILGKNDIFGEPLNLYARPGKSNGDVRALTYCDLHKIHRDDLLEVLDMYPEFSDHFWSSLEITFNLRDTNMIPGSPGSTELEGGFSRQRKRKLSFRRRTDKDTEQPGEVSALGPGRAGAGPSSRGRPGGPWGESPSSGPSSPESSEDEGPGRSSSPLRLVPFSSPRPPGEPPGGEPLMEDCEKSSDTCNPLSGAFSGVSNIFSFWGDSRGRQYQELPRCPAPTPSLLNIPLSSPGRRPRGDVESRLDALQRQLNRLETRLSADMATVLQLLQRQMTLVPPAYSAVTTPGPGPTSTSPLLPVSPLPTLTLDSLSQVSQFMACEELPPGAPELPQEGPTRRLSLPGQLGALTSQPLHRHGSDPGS
Chain of Glucagon-like peptide 1 receptor (Homo sapiens) (P43220 whole entry, looked up): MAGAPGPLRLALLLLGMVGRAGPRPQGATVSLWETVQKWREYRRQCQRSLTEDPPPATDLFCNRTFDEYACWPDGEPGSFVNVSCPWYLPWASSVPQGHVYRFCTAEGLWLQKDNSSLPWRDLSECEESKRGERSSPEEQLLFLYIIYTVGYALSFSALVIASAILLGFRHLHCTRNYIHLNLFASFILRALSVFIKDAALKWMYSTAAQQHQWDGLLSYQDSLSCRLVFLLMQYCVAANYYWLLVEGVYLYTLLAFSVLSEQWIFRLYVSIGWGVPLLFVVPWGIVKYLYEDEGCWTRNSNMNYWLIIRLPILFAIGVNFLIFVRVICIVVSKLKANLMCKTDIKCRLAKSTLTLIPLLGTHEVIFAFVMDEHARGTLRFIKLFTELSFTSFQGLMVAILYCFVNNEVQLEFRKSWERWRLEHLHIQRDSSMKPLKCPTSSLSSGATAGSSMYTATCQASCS
Chain of Glutaminase kidney isoform, mitochondrial (Homo sapiens) (O94925 whole entry, looked up, canonical isoform): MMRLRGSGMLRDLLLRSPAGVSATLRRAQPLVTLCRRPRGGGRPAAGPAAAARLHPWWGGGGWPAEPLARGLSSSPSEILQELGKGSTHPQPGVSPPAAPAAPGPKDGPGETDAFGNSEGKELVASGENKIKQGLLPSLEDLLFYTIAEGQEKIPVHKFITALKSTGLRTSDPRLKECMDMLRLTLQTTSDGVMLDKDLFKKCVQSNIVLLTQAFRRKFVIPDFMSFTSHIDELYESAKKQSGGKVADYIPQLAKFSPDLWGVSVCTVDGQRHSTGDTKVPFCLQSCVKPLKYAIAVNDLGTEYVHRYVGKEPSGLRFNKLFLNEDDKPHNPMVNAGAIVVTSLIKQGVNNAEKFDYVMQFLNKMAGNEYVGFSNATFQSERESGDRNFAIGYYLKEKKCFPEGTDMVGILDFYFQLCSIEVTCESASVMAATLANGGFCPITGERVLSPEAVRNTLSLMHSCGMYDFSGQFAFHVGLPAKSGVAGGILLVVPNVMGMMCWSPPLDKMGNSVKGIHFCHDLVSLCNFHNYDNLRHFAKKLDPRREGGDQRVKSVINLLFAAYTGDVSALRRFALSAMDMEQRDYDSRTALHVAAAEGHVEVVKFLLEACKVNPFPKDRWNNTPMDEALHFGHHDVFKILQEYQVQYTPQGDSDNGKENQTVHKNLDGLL

Cn1ccnc1
inactive: [1] | [2] | [3] | [4] | [5]

NC1(C(=O)O)CCc2cc(C(=O)O)ccc21 (stereo not given)
not listed: [7] | [8] | [9]
inactive: all other assays above

N[C@@H](Cc1ccc(O)c(I)c1)C(=O)O
not listed: [7] | [8] | [9]
inactive: all other assays above

N[C@H](C(=O)O)[C@H]1C[C@@H]1C(=O)O
not listed: [7] | [8] | [9]
inactive: all other assays above

OCC1NCC(O)C(O)C1O (stereo not given)
inactive: [1] | [2] | [3] | [4] | [5]

NC(N)=NC(N)=Nc1cccc(Cl)c1
active: [1] 8910 nM
inactive: [2] | [3] | [4] | [5] | [6]

CNC(=O)c1cc2c(cn1)[nH]c1ccccc12
not listed: [7] | [8] | [9]
inactive: all other assays above

CC(C)C[C@H](NC(=O)[C@H](O)[C@H](N)Cc1ccccc1)C(=O)O
not listed: [7] | [8] | [9]
inactive: all other assays above

N#C/C(=C\c1ccc(O)c(O)c1)C(=O)NCCc1ccccc1
inactive: [3] | [4] | [5] | [6]
active: [1] 3980 nM | [2] 1120 nM

CCCCCCCCCCC/C=C\C(C)(C)/C=C\CCCC(=O)O
not listed: [7] | [8] | [9]
inactive: all other assays above

Cc1cccc(C(=O)NCN2CCN(c3ccccc3C#N)CC2)c1
not listed: [7] | [8] | [9]
inactive: all other assays above

CCCCS(=N)(=O)CC[C@H](N)C(=O)O (stereo not given in full)
not listed: [7] | [8] | [9]
inactive: all other assays above

CC[N+](CC)(CC)CC(=O)Nc1c(C)cccc1C
not listed: [7] | [8] | [9]
inactive: all other assays above

O=c1[nH]c2ccccc2c2ccccc12
not listed: [7] | [8] | [9]
inactive: all other assays above

CC(=O)NCCc1c[nH]c2ccc(O)cc12
inactive: [1] | [3] | [4] | [5] | [6]
active: [2] 1000 nM

CC(N)=NCCCC[C@@H](N)C(=O)O
not listed: [7] | [8] | [9]
inactive: all other assays above

Cn1c(=O)c2[nH]c(C3CCCC3)nc2n(C)c1=O
not listed: [7] | [8] | [9]
inactive: all other assays above

O=C(O)C1CN(CCCP(=O)(O)O)CCN1 (stereo not given)
not listed: [7] | [8] | [9]
inactive: all other assays above

[N-]=[N+]=Nc1ccc(C(=O)CSC[C@H](NC(=O)CC[C@H](N)C(=O)O)C(=O)NCC(=O)O)cc1
not listed: [7] | [8] | [9]
inactive: all other assays above

c1ccc2c(c1)CC(N1CCN(c3cccc4c3OCCO4)CC1)C2
active: [1] 15800 nM
inactive: [2] | [3] | [4] | [5] | [6]

C[N+](C)(C)CC=O
not listed: [7] | [8] | [9]
inactive: all other assays above

COC(=O)C(N)Cc1ccc(Cl)cc1 (stereo not given)
not listed: [7] | [8] | [9]
inactive: all other assays above

Nc1ccc(N2C(=O)c3ccccc3C2=O)c(Cl)c1
not listed: [7] | [8] | [9]
inactive: all other assays above

O=[N+]([O-])c1cccc2cn[nH]c12
not listed: [7] | [8] | [9]
inactive: all other assays above

O=C(O)CCC(=O)N1CCCC1C(=O)O (stereo not given)
not listed: [7] | [8] | [9]
inactive: all other assays above

C#CCn1c(=O)c2c(ncn2C)n(C)c1=O
not listed: [7] | [8] | [9]
inactive: all other assays above

NCCS(=O)O
not listed: [7] | [8] | [9]
inactive: all other assays above

COc1ccccc1N1CCN(CCCCN2C(=O)c3ccccc3C2=O)CC1
inactive: [2] | [3] | [4] | [5] | [6]
active: [1] 2240 nM
